MIN6 prolif – MIN6 beta-cell proliferation induction. MIN6 cells proliferation, ATPlite luminescence, 48 h; cells starved in 0.2% serum; 100% = growth in 10% serum. proliferation, % at 10 µM. 330,000 compounds, 0.29% hits. AID 2380;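 active means compounds whose signal lies at least 3.5 SD above the mean of all wells on their plate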
JMJD2C inh – blocks human GASC-1 demethylase activity | 330,000 compounds, 0.069% hits | inhibition, % at 2.35 µM | Q9H3R0 | GST-JMJD2C(1-420) H3K9me3 demethylation, DELFIA europium;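 active means more than half of a compound's replicate wells show inhibition beyond 50%, single wells judged on their own value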;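 further: signal counts dimethyl H3K9 product captured on neutravidin plate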
Exocytosis inh – lytic granule exocytosis inhibition | TALL-104 LAMP-1 surface exposure, flow cytometry; cells stimulated with thapsigargin and PMA | inhibition, % at 10 µM | 360,000 compounds, 0.66% hits;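 active means inhibition above about 55%, limit read from the data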
ALR inh – inhibitors of human sulfhydryl oxidase ALR; P55789; inhibition, % (no concentration beside the values); purified ALR, DTT oxidation, H2O2 HRP-luminol luminescence; AID 485317; 290,000 compounds, 3.8% hits;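 active means mean replicate inhibition above about 79%, with every replicate also reaching it, limit read from the data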
Target sequence (P55789 whole entry, looked up): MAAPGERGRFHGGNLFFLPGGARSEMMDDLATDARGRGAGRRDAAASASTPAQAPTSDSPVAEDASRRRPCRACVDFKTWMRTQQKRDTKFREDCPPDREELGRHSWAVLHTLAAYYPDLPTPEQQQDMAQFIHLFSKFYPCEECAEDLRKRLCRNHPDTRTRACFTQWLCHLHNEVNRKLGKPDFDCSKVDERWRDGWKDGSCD
SMARCA2 act – SMARCA2 function activation, primary screen; 370,000 compounds, 1% hits; activation, % at 9.1 µM; MG213 cells, MMTV-luciferase reporter, dexamethasone, overnight; in the data active means activation above about 7.8%
M18AAP inhibitor – PfM18AAP enzyme inhibition. recombinant PfM18AAP, H-Glu-NHMec fluorogenic cleavage. inhibition, % at 7.35 µM. 290,000 compounds, 1.2% hits. AID 1822;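 active means inhibition above the campaign mean inhibition over all tested compounds plus 3 SD, cut at about 28% in these data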
SMARCA2 act conf – SMARCA2 activation, confirmation screen | shares compounds with SMARCA2 act | 3,500 compounds, 30% hits | MG213 cells, MMTV-luciferase with dexamethasone, luminescence, overnight; MG213 cells expressing E1A, Rb sequestered; DMSO wells 0%, reference activator 100% | activation, % at 9.1 µM;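 active means activation above its plate's cutoff, the mean activation of tested wells plus 3 SD, cut at about 7.9% in these data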
VP16 Luc act – GAL4-VP16 reporter activation counter-screen; shares compounds with SMARCA2 act; HEK293 GAL4-VP16 pG5luc reporter, luciferase luminescence; scaled: DMSO wells 0%, SAHA wells 100%; activation, % at 9.1 µM; 3,500 compounds, 41% hits; AID 686939;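 active means activation above the solvent-only control well mean plus 3 SD, averaged across control plates, cut at about 5.2% in these data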
Of the large screens only hits and unclear results are named; the others gave an inactive call (follow-up assays come after a bar, where shown). A selection: hits, their analogues and other compounds. The true share with any hit is near 5.4%.

COc1ccc2nc(NC(=O)Nc3ccccc3OC)sc2c1	SMARCA2 act 12 | SMARCA2 act conf inactive | VP16 Luc act 10
COCCN1CCn2c(nc3cc(NC(=O)c4cccs4)ccc32)C1	none
CCn1c(C)nc2cc(C(=O)NNS(=O)(=O)c3c(C)c(C)cc(C)c3C)ccc21	SMARCA2 act 12 | SMARCA2 act conf inactive | VP16 Luc act inactive
O=C(CSc1nnc2ccccn12)NNC(=O)c1ccc(Cl)cc1	none
O=c1[nH]c(=S)[nH]c2scc(-c3ccc(Br)cc3)c12	none (no result: M18AAP inhibitor)
Cc1noc(C)c1S(=O)(=O)N(CC(=O)NCc1ccccc1)c1ccc(C(C)C)cc1	none
COc1cc(/C=C/c2nc3ccccc3s2)cc(OC)c1O	ALR inh 95, SMARCA2 act 11 | SMARCA2 act conf inactive | VP16 Luc act inactive
CC(Sc1nnc(N)s1)C(=O)c1c(N)n(C)c(=O)n(C)c1=O (stereo unspecified)	none (no result: JMJD2C inh, ALR inh, M18AAP inhibitor)
O=C1Nc2ccccc2C1(c1ccccc1)c1ccccc1	SMARCA2 act 11 | SMARCA2 act conf inactive | VP16 Luc act inactive
O=C(Cn1ncc(Cl)c(Cl)c1=O)c1ccc(Cl)cc1	SMARCA2 act 20.0 (no result: MIN6 prolif) | SMARCA2 act conf inactive | VP16 Luc act inactive
O=C1CSc2ccc(C(=O)NCCC3=CCCCC3)cc2N1	SMARCA2 act 9.8 | SMARCA2 act conf inactive | VP16 Luc act 6.8
CC1CCc2nn(CC(=O)NCCCN3CCCC3=O)cc2C1 (stereo unspecified)	SMARCA2 act 8.7 (no result: ALR inh, M18AAP inhibitor) | SMARCA2 act conf inactive | VP16 Luc act inactive
CN=Cc1sc2ccccc2c1O	none
COc1ccc(NC(=O)CSc2nc3[nH]c(=O)cc(O)c3s2)c(OC)c1	none (no result: M18AAP inhibitor)
CC(NC(=O)/C(C#N)=C/c1ccco1)c1ccccc1 (stereo unspecified)	none
Oc1ccc(Cl)cc1CNc1ccc(Br)cn1	SMARCA2 act 9.9 | SMARCA2 act conf 11 | VP16 Luc act 10
Cc1ccc2c(c1)N(CCCC(=O)N(C)Cc1ccccc1Cl)C(=O)CO2	none (no result: MIN6 prolif, JMJD2C inh, Exocytosis inh, ALR inh, M18AAP inhibitor)
COc1ccccc1CNC(=O)C[C@H]1CC[C@H]2[C@H](COc3ccc(NS(=O)(=O)c4ccc(C)cc4)cc3C(=O)N2C)O1	none (no result: MIN6 prolif, JMJD2C inh, Exocytosis inh, ALR inh, M18AAP inhibitor)
CC(C)n1nnnc1C1c2ccccc2C(=O)N1CCc1ccccc1F (stereo unspecified)	SMARCA2 act 8.8 (no result: MIN6 prolif, JMJD2C inh, ALR inh, M18AAP inhibitor) | SMARCA2 act conf inactive | VP16 Luc act 7.4
O=[N+]([O-])c1ccc(C=NN2CCCCCC2)cc1	none (no result: MIN6 prolif, JMJD2C inh, ALR inh, M18AAP inhibitor)
CCn1c(=O)c2cc(C(=O)N(C)c3cc(C)ccc3OC)sc2c2ccccc21	none
COc1ccc(-c2nnn3c2C2c4cc(-c5cccc(F)c5)ccc4CCN2C(=O)C3)cc1 (stereo unspecified)	none (no result: MIN6 prolif, JMJD2C inh, Exocytosis inh, ALR inh, M18AAP inhibitor)
N#Cc1cccc(NCC(=O)Nc2ccc3c(c2)OCCO3)c1	SMARCA2 act 9.8 | SMARCA2 act conf inactive | VP16 Luc act inactive
CCOC(=O)C1=NOC(C(=O)Nc2cc(C)cc(C)c2)(C(=O)C2CC2)C1 (stereo unspecified)	none (no result: MIN6 prolif, JMJD2C inh, Exocytosis inh, ALR inh, M18AAP inhibitor)
C=CCN1CCc2c(cc(O)c(O)c2Cl)C(c2ccccc2)C1 (stereo unspecified)	ALR inh 99.1, SMARCA2 act 9.2 (no result: M18AAP inhibitor) | SMARCA2 act conf inactive | VP16 Luc act inactive
COC(=O)C1=C(C)N(C)C(=NCc2ccc(OC)cc2)NC1c1ccccc1 (stereo unspecified)	none (no result: MIN6 prolif, JMJD2C inh, Exocytosis inh, ALR inh, M18AAP inhibitor)
O=C1N(Cc2ccccc2)c2ccccc2C12CCCc1oc(CCc3ccccc3)nc12 (stereo unspecified)	none (no result: MIN6 prolif, JMJD2C inh, Exocytosis inh, ALR inh, M18AAP inhibitor)
